Holding throughout (experiment): qHTS profiling for inhibitors of Plasmodium falciparum proliferation (AID 504749); note: nearly all actives have a fitted effect of over 60% in size
What all share (conditions): P. falciparum in erythrocytes, SYBR Green DNA, 72 h; series mostly up to 28.7 µM
(Quantitative high-throughput screening tests each substance at several concentrations.)

One experiment deals with CP265. In outline: (§1)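 In a 72 h erythrocytic culture (37 C, humidified, 5% CO2) at 2.5% hematocrit and 0.3% starting parasitemia, compounds were tested; SYBR Green I in detergent lysis buffer stained parasite DNA overnight.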
Another experiment has as its system CP266. In outline: as §1
A further experiment deals with CP268. In outline: as §1
The subject of another experiment is CP269. In outline:
as §1

Another experiment deals with CP286. In outline:
as §1

For the next experiment, the system named is CP291. In outline:
as §1

The test system of another experiment is CP297. In outline: as §1
A further experiment concerns CP305. The gist of the method:
as §1

A further experiment has as its system CP315. The gist of the method:
as §1

The test system of another experiment is CP325. In outline:
as §1

Results filed as inconclusive are left out. Active and inactive are the calls of the source. Calls come from the whole dose curve; as a rule, active = well fitted inhibition curve with a large enough effect; inconclusive = small, poorly fitted or top-dose-only effect; inactive = flat fitted curve, though single readings scatter.
Potency is the fitted concentration of half-maximal effect.

In the case of `CC(O)CO` (stereo not given), the Potency result in the experiment with CP265, in the experiment on CP266, with CP268, in the experiment on CP269, in the experiment on CP286 and with CP291 was “inactive” in each case. Also, the Potency result with CP297, in the experiment with CP305, in the experiment with CP315 and with CP325 was “inactive” in each case.

With `COC(=O)[C@H]1[C@H]2C[C@@H]3c4[nH]c5ccccc5c4CCN3C[C@H]2C[C@@H](OC(=O)c2cc(OC)c(OC)c(OC)c2)[C@@H]1OC`, the Potency was 398 nM (active) in the experiment on CP265; 1070 nM (active) with CP266; 601 nM (active) in the experiment on CP268; 675 nM (active) in the experiment with CP269; 282 nM (active) in the experiment on CP286; 675 nM (active) in the experiment on CP291. The Potency in the experiment with CP297 was 190 nM (active); in the experiment on CP305 it was 849 nM (active); in the experiment with CP315, 849 nM (active); with CP325, 757 nM (active).

Regarding `CN1C(=O)CN2CCc3ccccc3C2c2cc(Cl)ccc21` (stereo not given), the Potency result with CP265, in the experiment with CP266, in the experiment with CP268, in the experiment with CP269, in the experiment on CP286 and in the experiment on CP291 was “inactive” throughout. Further, the Potency entry in the experiment with CP297, with CP305, in the experiment on CP315 and in the experiment on CP325 was “inactive” in each case.

As to `CCNC(=O)[C@@H]1CCCN1C(=O)[C@H](CCCN=C(N)N)NC(=O)[C@H](CC(C)C)NC(=O)[C@@H](Cc1c[nH]c2ccccc12)NC(=O)[C@H](Cc1ccc(O)cc1)NC(=O)[C@H](CO)NC(=O)[C@H](Cc1c[nH]c2ccccc12)NC(=O)[C@H](Cc1cnc[nH]1)NC(=O)[C@@H]1CCC(=O)N1`, the Potency is 7940 nM (active) with CP265; 13500 nM (active) in the experiment with CP266; 8490 nM (active) with CP268; 7570 nM (active) in the experiment with CP269; 3160 nM (active) in the experiment on CP286; 7570 nM (active) in the experiment on CP291. For the same compound, the Potency in the experiment on CP297 was 6750 nM (active); with CP305, 7570 nM (active); in the experiment on CP315, 15100 nM (active); with CP325, 12000 nM (active).

With `CCC(=O)NCCC1CCc2ccc3c(c21)CCO3` (stereo not given), the Potency result in the experiment on CP265, in the experiment on CP266, with CP268, in the experiment on CP269, in the experiment with CP286 and in the experiment with CP291 was “inactive” throughout. Further, the Potency result with CP297, in the experiment on CP305, in the experiment with CP315 and in the experiment on CP325 was “inactive” throughout.

Turning to `CC1=C(/C=C/C(C)=C/C=C/C(C)=C/C=C/C=C(C)/C=C/C=C(C)/C=C/C2=C(C)C(=O)CCC2(C)C)C(C)(C)CCC1=O`, the Potency entry in the experiment on CP265, in the experiment with CP266, with CP268, with CP269, in the experiment on CP286 and in the experiment on CP291 was “inactive” throughout. In addition, the Potency entry in the experiment with CP297, with CP305, with CP315 and in the experiment on CP325 was “inactive” each time.

Turning to `C=CCSSSCC=C`, the Potency result in the experiment on CP265, in the experiment on CP266, with CP268, in the experiment with CP269, in the experiment on CP286 and in the experiment with CP291 was “inactive” each time. For the same compound, the Potency result in the experiment with CP297, with CP305, in the experiment with CP315 and in the experiment on CP325 was “inactive” each time.

Turning to `CCCCCCCCCCCCCC[n+]1ccc(C)cc1`, the Potency in the experiment on CP265 was 4470 nM (active); in the experiment with CP266 it was 4260 nM (active); in the experiment on CP268, 1690 nM (active); with CP269, 1690 nM (active); with CP286, 1260 nM (active); in the experiment with CP291, 4260 nM (active). The Potency in the experiment on CP297 is 4780 nM (active); with CP305 it was 2390 nM (active); in the experiment with CP315, 4780 nM (active); in the experiment with CP325 it was 3380 nM (active).

`Cc1cn([C@H]2C[C@H](O)[C@@H](CO)O2)c(=O)[nH]c1=O`: the Potency result with CP265, in the experiment with CP266, in the experiment with CP268, in the experiment with CP269, in the experiment with CP286 and in the experiment on CP291 was “inactive” each time. The Potency entry in the experiment with CP297, in the experiment with CP305, in the experiment with CP315 and in the experiment with CP325 was “inactive” in each case.

On to `Oc1cc(O)c2c(c1)OC(c1ccc(O)c(O)c1)C(O)C2` (stereo not given), for which the Potency entry with CP265, in the experiment on CP266, with CP268, with CP269, in the experiment on CP286 and with CP291 was “inactive” in each case. Moreover, the Potency result in the experiment on CP297, in the experiment on CP305, in the experiment on CP315 and in the experiment on CP325 was “inactive” throughout.

In the case of `CC[N+](C)(C)Cc1ccccc1Br`, the Potency result in the experiment with CP265, in the experiment with CP266, in the experiment on CP268, in the experiment on CP269, in the experiment with CP286 and with CP291 was “inactive” each time. For the same compound, the Potency result with CP297, in the experiment on CP305, in the experiment on CP315 and in the experiment on CP325 was “inactive” in each case.

As to `CCCC(=O)Nc1ncnc2c1ncn2C1OC2COP(=O)(O)OC2C1OC(=O)CCC` (stereo not given), the Potency entry with CP265, in the experiment with CP266, in the experiment on CP268, in the experiment with CP269, with CP286 and in the experiment with CP291 was “inactive” each time. In addition, the Potency entry in the experiment on CP297, in the experiment with CP305, in the experiment with CP315 and in the experiment with CP325 was “inactive” in each case.

For the compound `CCCCC(=O)O[C@]1(C(=O)CO)[C@H](C)C[C@H]2[C@@H]3CCC4=CC(=O)C=C[C@]4(C)[C@@]3(F)[C@@H](O)C[C@@]21C`, the Potency result in the experiment with CP265, in the experiment with CP266, in the experiment with CP268, with CP269, in the experiment with CP286 and in the experiment on CP291 was “inactive” throughout. The Potency result in the experiment with CP297, in the experiment on CP305, in the experiment on CP315 and in the experiment with CP325 was “inactive” throughout.

For the compound `COC(C(=O)C(O)C(C)O)C1Cc2cc3cc(OC4CC(OC5CC(O)C(O)C(C)O5)C(O)C(C)O4)c(C)c(O)c3c(O)c2C(=O)C1OC1CC(OC2CC(OC3CC(C)(O)C(O)C(C)O3)C(O)C(C)O2)C(O)C(C)O1` (stereo not given), the Potency with CP265 was 355 nM (active); in the experiment with CP266, 2130 nM (active); in the experiment with CP268, 1690 nM (active); in the experiment on CP269, 1900 nM (active); in the experiment with CP286 it was 126 nM (active); in the experiment with CP291 it was 1690 nM (active). The Potency in the experiment with CP297 was 2390 nM (active); in the experiment on CP305, 1510 nM (active); in the experiment with CP315, 3790 nM (active); in the experiment with CP325 it was 3010 nM (active).

Regarding `CCCCCCCCCCCC[n+]1ccc2ccccc2c1`, the Potency was 1120 nM (active) in the experiment on CP265; 1690 nM (active) in the experiment on CP266; 1350 nM (active) in the experiment with CP268; 757 nM (active) in the experiment on CP269; 224 nM (active) in the experiment with CP286; 1200 nM (active) in the experiment with CP291. Further, the Potency was 1070 nM (active) in the experiment on CP297, 757 nM (active) in the experiment on CP305, 1070 nM (active) with CP315 and 1200 nM (active) in the experiment on CP325.
